PubChem BioAssay (NCI)
This is part of a sample that, as a whole, favours compounds with a hit. Of some 83,000 tested, about 20% had one in any assay.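 Cell lines were cultured in 96-well plates, exposed to a single compound concentration, and assessed for percent growth 48 hours later.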 Active and inactive are the calls of the source. The calls were made as follows: active = growth percent below 10; inactive = the rest.

Tests used:
Assay in all cases: NCI-60 one-dose screen, 48 h (100 = growth as untreated, 0 = no growth, -100 = all killed)
Conditions in all cases: 10 µM unless noted
BT-549 breast = system: BT-549 breast
MDA-MB-435 melanoma = system: MDA-MB-435 melanoma
SW-620 colon = system: SW-620 colon
MCF7 breast = system: MCF7 breast
HCT-116 colon = system: HCT-116 colon
HCC-2998 colon = system: HCC-2998 colon
KM12 colon = system: KM12 colon

O=C(Cn1c(=O)sc2nc3ccccc3nc21)Nc1ncc(Cc2cccc(Cl)c2Cl)s1
growth (BT-549 breast): 100% (inactive) | growth (MDA-MB-435 melanoma): 101% (inactive) | growth (SW-620 colon): 100% (inactive) | growth (MCF7 breast): 91.6% (inactive) | growth (HCT-116 colon): 102% (inactive) | growth (HCC-2998 colon): 101% (inactive) | growth (KM12 colon): 99.9% (inactive)

CC(=O)[C@@H]1CCC=C2CC[C@]3(C)[C@@H](CC[C@@H]4[C@@]5(C)CCCNC(C)(C)[C@@H]5CC[C@]43C)[C@H]21
growth (BT-549 breast): 75.9% (inactive) | growth (MDA-MB-435 melanoma): -71.1% (active) | growth (SW-620 colon): -58.9% (active) | growth (MCF7 breast): -72.9% (active) | growth (HCT-116 colon): -96.2% (active) | growth (HCC-2998 colon): -93.8% (active) | growth (KM12 colon): -79% (active)

CN([O-])c1nc(N(C)[O-])nc(N2CCOCC2)n1.CN([O-])c1nc(N(C)[OH2+])nc(N2CCOCC2)n1.[Fe+3]
growth (BT-549 breast): 85.8% [100 µM] (inactive) | growth (MDA-MB-435 melanoma): -30.5% [100 µM] (active) | growth (SW-620 colon): 58.3% [100 µM] (inactive) | growth (MCF7 breast): 90.1% [100 µM] (inactive) | growth (HCT-116 colon): 65.8% [100 µM] (inactive) | growth (HCC-2998 colon): 114% [100 µM] (inactive) | growth (KM12 colon): 33.6% [100 µM] (inactive)

COc1ccc(-c2nc3c(c(-c4ccccc4)nn3-c3ccccc3)c(-c3ccc(N4CCOCC4)cc3)c2C#N)cc1
growth (BT-549 breast): 95.3% (inactive) | growth (MDA-MB-435 melanoma): 99.2% (inactive) | growth (MCF7 breast): 84.6% (inactive) | growth (HCT-116 colon): 96% (inactive) | growth (HCC-2998 colon): 108% (inactive) | growth (KM12 colon): 104% (inactive)

COc1ccc(C(=O)Nc2cccc(C3CC(=O)c4c(cc(OC)c(OC)c4OC)O3)c2)cc1 (stereo not given)
growth (BT-549 breast): 34.7% (inactive) | growth (MDA-MB-435 melanoma): -47.3% (active) | growth (SW-620 colon): 27.3% (inactive) | growth (MCF7 breast): 15.2% (inactive) | growth (HCT-116 colon): 10.9% (inactive) | growth (HCC-2998 colon): 64.9% (inactive) | growth (KM12 colon): 13.8% (inactive)

O=C1Nc2ccccc2/C1=C\c1nc(-c2ccccc2F)n2ccccc12
growth (BT-549 breast): 24.5% (inactive) | growth (MDA-MB-435 melanoma): 44.1% (inactive) | growth (SW-620 colon): 26.2% (inactive) | growth (MCF7 breast): 27.8% (inactive) | growth (HCT-116 colon): -36.4% (active) | growth (HCC-2998 colon): 86.1% (inactive) | growth (KM12 colon): 34.4% (inactive)

COc1ccc(-c2nn(-c3ccccc3)cc2/C=C2/SC(=S)N(C)C2=O)cc1
growth (BT-549 breast): 102% (inactive) | growth (MDA-MB-435 melanoma): 84.9% (inactive) | growth (MCF7 breast): 75.3% (inactive) | growth (HCT-116 colon): 31% (inactive) | growth (HCC-2998 colon): 98.9% (inactive) | growth (KM12 colon): 98.4% (inactive)

COc1ccc(-c2ccc3cnc4sc(-c5ccc(OC)cc5)nc4c3n2)cc1
growth (BT-549 breast): 108% (inactive) | growth (MDA-MB-435 melanoma): 101% (inactive) | growth (SW-620 colon): 112% (inactive) | growth (MCF7 breast): 78% (inactive) | growth (HCT-116 colon): 94.5% (inactive) | growth (HCC-2998 colon): 93.1% (inactive) | growth (KM12 colon): 89.1% (inactive)

CCN(CC)c1nc(SCc2ccccc2Cl)ncc1C
growth (BT-549 breast): 134% (inactive) | growth (MDA-MB-435 melanoma): 108% (inactive) | growth (SW-620 colon): 105% (inactive) | growth (MCF7 breast): 106% (inactive) | growth (HCT-116 colon): 94.2% (inactive) | growth (HCC-2998 colon): 106% (inactive) | growth (KM12 colon): 108% (inactive)

OCCNCCCOc1ccc2ncnc(Nc3ccc(Oc4cccc(C(F)(F)F)c4)c(Cl)c3)c2c1
growth (BT-549 breast): 95.6% (inactive) | growth (MDA-MB-435 melanoma): -65.2% (active) | growth (SW-620 colon): -84.2% (active) | growth (MCF7 breast): -40% (active) | growth (HCT-116 colon): 12.7% (inactive) | growth (HCC-2998 colon): -75.1% (active) | growth (KM12 colon): 3.05% (active)

CCCCCCCCn1ccc2cc(NC(=O)Cn3cc(CN4CCCCC4)nn3)ccc21
growth (BT-549 breast): 71.6% (inactive) | growth (MDA-MB-435 melanoma): -74.6% (active) | growth (SW-620 colon): -66.1% (active) | growth (MCF7 breast): 9.34% (active) | growth (HCT-116 colon): 2.64% (active) | growth (HCC-2998 colon): -70.4% (active) | growth (KM12 colon): 19% (inactive)

Cn1cc(-c2csc(-c3ccc(Cl)cc3)n2)c2cccnc21
growth (BT-549 breast): -38.1% [100 µM] (active) | growth (SW-620 colon): -62% [100 µM] (active) | growth (MCF7 breast): -35.2% [100 µM] (active) | growth (HCT-116 colon): -62% [100 µM] (active) | growth (HCC-2998 colon): -91.9% [100 µM] (active) | growth (KM12 colon): -82.4% [100 µM] (active)

COC(=O)c1cc(-c2ccccc2)[nH]c1N/N=C/c1c(Cl)cccc1Cl
growth (BT-549 breast): 24.1% (inactive) | growth (MDA-MB-435 melanoma): -26.9% (active) | growth (SW-620 colon): 13.3% (inactive) | growth (MCF7 breast): -38.2% (active) | growth (HCT-116 colon): -1.99% (active) | growth (KM12 colon): 10.2% (inactive)

CCOC(=O)c1c2c(n3ccc(C)cc13)C(=O)c1ccccc1C2=O
growth (BT-549 breast): 77.2% (inactive) | growth (MDA-MB-435 melanoma): 108% (inactive) | growth (SW-620 colon): 89.2% (inactive) | growth (MCF7 breast): 82.5% (inactive) | growth (HCT-116 colon): 76.5% (inactive) | growth (HCC-2998 colon): 101% (inactive) | growth (KM12 colon): 94.1% (inactive)

N#C/C(=C\c1ccc(Br)cc1)n1nnc2ccc(F)cc21
growth (BT-549 breast): 1.54% (active) | growth (MDA-MB-435 melanoma): -34.1% (active) | growth (SW-620 colon): -48.4% (active) | growth (MCF7 breast): 5.23% (active) | growth (HCT-116 colon): -75.3% (active) | growth (HCC-2998 colon): -63.6% (active) | growth (KM12 colon): -24.7% (active)

Clc1ccc(Nc2nnc(COc3ccccc3)c3ccccc23)cc1
growth (BT-549 breast): -9.97% (active) | growth (MDA-MB-435 melanoma): -3.33% (active) | growth (SW-620 colon): 15.4% (inactive) | growth (MCF7 breast): 1.31% (active) | growth (HCT-116 colon): 1.21% (active) | growth (HCC-2998 colon): 8.55% (active) | growth (KM12 colon): 0.179% (active)

CN(C)CCCC1(c2ccc(F)cc2)OCc2cc(-c3cncc4ccccc34)ccc21 (stereo not given)
growth (BT-549 breast): 76.8% (inactive) | growth (MDA-MB-435 melanoma): 8.32% (active) | growth (SW-620 colon): 34.2% (inactive) | growth (MCF7 breast): 23.5% (inactive) | growth (HCT-116 colon): 22.5% (inactive) | growth (HCC-2998 colon): 7.15% (active) | growth (KM12 colon): 34.5% (inactive)

O=C(/C=C/c1ccccc1)c1cccc(OCCCOc2cccc(C(=O)/C=C/c3ccccc3)c2)c1
growth (BT-549 breast): 92% (inactive) | growth (MDA-MB-435 melanoma): 101% (inactive) | growth (SW-620 colon): 54.2% (inactive) | growth (MCF7 breast): 11.3% (inactive) | growth (HCT-116 colon): -81.3% (active) | growth (HCC-2998 colon): 42.2% (inactive) | growth (KM12 colon): 25.7% (inactive)

CCc1ccc(C(=O)/C=C/C23c4ccccc4C(c4ccccc42)C2C(=O)NC(=O)C23)cc1 (stereo not given)
growth (BT-549 breast): -7.29% (active) | growth (SW-620 colon): 8.84% (active) | growth (MCF7 breast): 16.6% (inactive) | growth (HCT-116 colon): -40% (active) | growth (HCC-2998 colon): 24.5% (inactive) | growth (KM12 colon): 11.2% (inactive)

Cc1ccc(Cc2cnc(NC(=O)c3cc(Br)cs3)s2)cc1
growth (BT-549 breast): 37.1% (inactive) | growth (MDA-MB-435 melanoma): -16.5% (active) | growth (SW-620 colon): 42% (inactive) | growth (MCF7 breast): 30.3% (inactive) | growth (HCT-116 colon): 32.9% (inactive) | growth (HCC-2998 colon): 82.9% (inactive) | growth (KM12 colon): 47.3% (inactive)
